Results as given in PubChem BioAssay (EPA / NIEHS).
Where “and” joins values, the source holds several entries; their conditions need not be identical. Equal values may be shown once. Results filed as inconclusive are left out. Where a structure was tested more than once in an assay, its records may differ in their call. Calls of active or inactive are those of the source. The calls were made as follows, unless noted: active = hit-call score of the fitted dose curve at least 0.9, where 1 is the maximum; inactive = score below 0.9.

Columns and labels:
[1] = target: human RAR-related Orphan Receptor beta (RORb), RORB (gene 6096) (UniProt Q92753); assay: ATG_RORb_TRANS: Attagene TRANS-FACTORIAL HepG2 Assay for human RAR-related Orphan Receptor beta (RORb) (AID 2283010; active = hit-call score of the fitted dose curve at least 0.9, where 1 is the maximum)
human RAR-related Orphan Receptor beta (RORb), RORB (gene 6096), sequence (Q92753 whole entry, looked up, the tested form may be a part): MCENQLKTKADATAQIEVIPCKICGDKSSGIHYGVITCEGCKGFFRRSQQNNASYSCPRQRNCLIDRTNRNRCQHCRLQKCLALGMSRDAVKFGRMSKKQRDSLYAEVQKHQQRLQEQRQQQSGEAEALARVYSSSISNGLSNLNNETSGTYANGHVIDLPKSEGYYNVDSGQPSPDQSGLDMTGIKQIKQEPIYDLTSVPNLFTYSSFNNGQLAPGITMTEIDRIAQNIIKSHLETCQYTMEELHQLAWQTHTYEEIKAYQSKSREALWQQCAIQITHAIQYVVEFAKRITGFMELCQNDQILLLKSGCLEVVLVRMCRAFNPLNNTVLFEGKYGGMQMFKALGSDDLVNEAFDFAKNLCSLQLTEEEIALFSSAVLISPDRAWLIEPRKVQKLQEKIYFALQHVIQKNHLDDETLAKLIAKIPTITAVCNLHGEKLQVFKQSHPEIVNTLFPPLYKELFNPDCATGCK
Method in brief: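 Readout is reporter-gene mRNA induction, detected as fluorescence after RT-PCR and capillary electrophoresis, fitted for gain of signal against DMSO controls. Transiently transfected HepG2 liver cells carrying GAL4-UAS reporter constructs were treated for 24 hours.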

[2] = target: human RAR-related Orphan Receptor gamma (RORg), RORC (gene 6097) (UniProt P51449); assay: ATG_RORg_TRANS: Attagene TRANS-FACTORIAL HepG2 Assay for human RAR-related Orphan Receptor gamma (RORg) (AID 2283011; active = hit-call score of the fitted dose curve at least 0.9, where 1 is the maximum)
human RAR-related Orphan Receptor gamma (RORg), RORC (gene 6097), sequence (P51449 whole entry, looked up, the tested form may be a part): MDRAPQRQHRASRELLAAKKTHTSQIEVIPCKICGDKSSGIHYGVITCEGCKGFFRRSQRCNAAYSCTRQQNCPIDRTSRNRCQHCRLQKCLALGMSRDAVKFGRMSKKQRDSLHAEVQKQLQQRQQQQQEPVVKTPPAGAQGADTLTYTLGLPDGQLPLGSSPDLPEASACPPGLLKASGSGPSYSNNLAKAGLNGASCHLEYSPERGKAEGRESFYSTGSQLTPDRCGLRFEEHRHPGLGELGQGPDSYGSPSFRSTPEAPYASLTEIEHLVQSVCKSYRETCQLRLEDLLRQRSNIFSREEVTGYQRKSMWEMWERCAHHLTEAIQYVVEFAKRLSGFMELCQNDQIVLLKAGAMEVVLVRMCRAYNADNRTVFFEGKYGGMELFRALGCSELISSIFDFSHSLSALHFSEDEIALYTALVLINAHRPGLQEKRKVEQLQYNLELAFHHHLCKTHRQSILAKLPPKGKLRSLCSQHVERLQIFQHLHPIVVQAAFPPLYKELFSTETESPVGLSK
Method in brief: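 HepG2 cells transiently transfected with GAL4-UAS reporter units and chimeric RORg-Gal4 construct; after 24 h chemical exposure, reporter mRNA measured by RT-PCR with fluorescent capillary electrophoresis, gain of signal fitted against DMSO.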

[3] = target: Retinoic acid receptor RXR-alpha (Homo sapiens) (UniProt P19793); assay: ATG_RXRa_TRANS: Attagene TRANS-FACTORIAL HepG2 Assay for human Retinoid X Receptor alpha (RXRa) (AID 2283012; active = hit-call score of the fitted dose curve at least 0.9, where 1 is the maximum)
Retinoic acid receptor RXR-alpha (Homo sapiens), sequence (P19793 whole entry, looked up, the tested form may be a part): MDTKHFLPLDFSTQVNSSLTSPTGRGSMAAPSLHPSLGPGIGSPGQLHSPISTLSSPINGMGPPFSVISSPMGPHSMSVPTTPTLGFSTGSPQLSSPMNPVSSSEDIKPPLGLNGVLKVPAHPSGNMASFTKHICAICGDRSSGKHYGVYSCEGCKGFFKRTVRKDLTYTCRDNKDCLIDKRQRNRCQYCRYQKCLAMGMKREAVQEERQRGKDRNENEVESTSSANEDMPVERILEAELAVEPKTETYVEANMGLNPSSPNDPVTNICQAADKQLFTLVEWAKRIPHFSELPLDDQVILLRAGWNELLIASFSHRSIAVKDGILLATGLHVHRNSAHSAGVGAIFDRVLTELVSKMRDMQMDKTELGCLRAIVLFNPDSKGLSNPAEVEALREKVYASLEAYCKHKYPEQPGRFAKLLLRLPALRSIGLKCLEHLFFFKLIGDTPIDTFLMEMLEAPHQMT
Method in brief: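 Transient transfection of human HepG2 with multiple GAL4-UAS reporter constructs; 24 h compound exposure; total RNA isolated, reverse-transcribed, PCR-amplified, 6-FAM labelled, HpaI-cut, resolved by capillary electrophoresis. Positive-direction fit versus DMSO.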

[4] = target: human Retinoid X Receptor beta (RXRb), RXRB (gene 6257) (UniProt P28702); assay: ATG_RXRb_TRANS: Attagene TRANS-FACTORIAL HepG2 Assay for human Retinoid X Receptor beta (RXRb) (AID 2283013; active = hit-call score of the fitted dose curve at least 0.9, where 1 is the maximum)
human Retinoid X Receptor beta (RXRb), RXRB (gene 6257), sequence (P28702 whole entry, looked up, the tested form may be a part): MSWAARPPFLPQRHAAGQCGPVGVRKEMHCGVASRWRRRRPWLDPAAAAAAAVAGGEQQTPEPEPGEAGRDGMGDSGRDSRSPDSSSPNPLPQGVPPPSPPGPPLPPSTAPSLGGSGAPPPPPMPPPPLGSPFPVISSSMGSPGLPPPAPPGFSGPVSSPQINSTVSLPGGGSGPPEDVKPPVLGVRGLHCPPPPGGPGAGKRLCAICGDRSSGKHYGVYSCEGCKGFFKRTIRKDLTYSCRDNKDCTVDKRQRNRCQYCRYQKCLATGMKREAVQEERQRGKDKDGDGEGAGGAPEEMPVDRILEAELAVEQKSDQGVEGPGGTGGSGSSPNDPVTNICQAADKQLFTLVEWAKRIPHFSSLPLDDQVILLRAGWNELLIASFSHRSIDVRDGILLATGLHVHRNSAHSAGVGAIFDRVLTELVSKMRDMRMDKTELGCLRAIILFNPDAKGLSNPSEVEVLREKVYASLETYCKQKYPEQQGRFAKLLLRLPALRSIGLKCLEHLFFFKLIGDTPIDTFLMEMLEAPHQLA
Method in brief: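 Transfect HepG2 with GAL4-UAS multi-reporter constructs (chimeric NR-Gal4, TRANS format); dose compound 24 h; isolate RNA, RT-PCR, FAM primer extension, HpaI digest; quantify by capillary electrophoresis; positive direction vs DMSO.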

[5] = read-out: E-selectin (Homo sapiens) (UniProt P16581); assay: BSK_3C_Eselectin: BioMAP Diversity Plus: 3C Assay for Eselectin Biomarker Activity (AID 2283015); conditions: primary human endothelial cells (HUVEC); actives raise or lower the signal
Method in brief: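 Primary human umbilical vein endothelial cells (3C system), read 24 h after compound addition; E-selectin measured by ELISA. Bidirectional curve fitting against DMSO baseline; cytotoxicity by parallel SRB total-protein staining.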

[6] = read-out: Monocyte Chemoattractant Protein-1 (MCP1), CCL2 (gene 6347); assay: BSK_3C_MCP1: BioMAP Diversity Plus: 3C Assay for Monocyte Chemoattractant Protein-1 (MCP1) Biomarker Activity (AID 2283017); conditions: primary human endothelial cells (HUVEC); actives raise or lower the signal
Method in brief: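 Human umbilical vein endothelial cells (3C system) exposed to chemicals for 24 h; MCP-1 quantified by ELISA against the DMSO baseline with bidirectional fitting, and parallel SRB staining used to assess cytotoxicity.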

[7] = read-out: Monocyte Chemoattractant Protein-1 (MCP1), CCL2 (gene 6347); assay: BSK_4H_MCP1: BioMAP Diversity Plus: 4H Assay for Monocyte Chemoattractant Protein-1 (MCP1) Biomarker Activity (AID 2283018); conditions: primary human endothelial cells (HUVEC); actives raise or lower the signal
Method in brief: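 ELISA read-out of MCP-1 from human vascular endothelial primary cells taken at 24 hours after compound exposure. Activity was fitted in both directions relative to DMSO, which served as negative control.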

[8] = read-out: Human Leukocyte Antigen - DR isotype (HLADR), HLA-DRA (gene 3122); assay: BSK_3C_HLADR: BioMAP Diversity Plus: 3C Assay for Human Leukocyte Antigen - DR isotype (HLADR) Biomarker Activity (AID 2283019); conditions: primary human endothelial cells (HUVEC); actives raise or lower the signal;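 also: ELISA of cell-surface HLA-DR on HUVEC 24 h after dosing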
Method in brief: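 HUVEC monoculture, HLA-DR measured by ELISA 24 h after chemical dosing. Fitted bidirectionally against DMSO baseline; parallel SRB staining assessed cytotoxicity, with 3C proliferation read by SRB at 48 h.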

[9] = read-out: Interleukin-8 (IL8), CXCL8 (gene 3576); assay: BSK_3C_IL8: BioMAP Diversity Plus: 3C Assay for Interleukin-8 (IL8) Biomarker Activity (AID 2283020); conditions: primary human endothelial cells (HUVEC); actives raise or lower the signal
Method in brief: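 ELISA read-out of IL-8 from human umbilical vein endothelium, measured 24 h after chemical dosing. Activity is expressed relative to DMSO negative control, with both increases and decreases fitted.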

[10] = read-out: Monokine induced gamma interferon (MIG), CXCL9 (gene 4283); assay: BSK_3C_MIG: BioMAP Diversity Plus: 3C Assay for Monokine induced gamma interferon (MIG) Biomarker Activity (AID 2283021); conditions: primary human endothelial cells (HUVEC); actives raise or lower the signal;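 as to AC50: MIG protein level measured by immunoassay in the treated endothelial cultures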
Method in brief: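 Read-out is ELISA detection of MIG on human umbilical vein endothelial cells, taken 24 h after dosing. Gain or loss of signal was scored relative to DMSO controls using bidirectional curve fitting.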

[11] = read-out: Pselectin, SELP (gene 6403); assay: BSK_4H_Pselectin: BioMAP Diversity Plus: 4H Assay for Pselectin Biomarker Activity (AID 2283026); conditions: primary human endothelial cells (HUVEC); actives raise or lower the signal
Method in brief: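 ELISA read-out of P-selectin on human umbilical vein endothelium after 24 h of dosing. Values derive from bidirectional fitting relative to DMSO. Parallel SRB protein staining flagged overt cytotoxicity.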

[12] = BSK_4H_SRB: Viability Assessment in the BioMAP Diversity Plus: 4H Assay (AID 2283027); conditions: primary human endothelial cells (HUVEC);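 also: cells exposed to compound for 24 h before staining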;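 as to AC50: curves fitted both ways versus DMSO so AC50 may be loss or gain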
Method in brief: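 Human umbilical vein endothelial cells, 24 h after chemical dosing; total protein measured by 0.1% sulforhodamine B staining after 10% TCA fixation, read at 560 nm. Bidirectional fitting against DMSO.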

[13] = BSK_BE3C_SRB: Viability Assessment in the BioMAP Diversity Plus: BE3C Assay (AID 2283028); conditions: primary human bronchial epithelial cells;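 as to AC50: fitted both ways so AC50 may mark signal gain or loss versus DMSO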
Method in brief: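 Human bronchial epithelial primary cells in confluent culture, 24 h after chemical dosing; total protein by 0.1% SRB staining after 10% TCA fixation, read at 560 nm. Bidirectional fitting versus DMSO baseline.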

[14] = target: human Thyroid Receptor alpha (THRa1), THRA (gene 7067) (UniProt P10827); assay: ATG_THRa1_TRANS: Attagene TRANS-FACTORIAL HepG2 Assay for human Thyroid Receptor alpha (THRa1) (AID 2283014; active = hit-call score of the fitted dose curve at least 0.9, where 1 is the maximum)
human Thyroid Receptor alpha (THRa1), THRA (gene 7067), sequence (P10827 whole entry, looked up, the tested form may be a part): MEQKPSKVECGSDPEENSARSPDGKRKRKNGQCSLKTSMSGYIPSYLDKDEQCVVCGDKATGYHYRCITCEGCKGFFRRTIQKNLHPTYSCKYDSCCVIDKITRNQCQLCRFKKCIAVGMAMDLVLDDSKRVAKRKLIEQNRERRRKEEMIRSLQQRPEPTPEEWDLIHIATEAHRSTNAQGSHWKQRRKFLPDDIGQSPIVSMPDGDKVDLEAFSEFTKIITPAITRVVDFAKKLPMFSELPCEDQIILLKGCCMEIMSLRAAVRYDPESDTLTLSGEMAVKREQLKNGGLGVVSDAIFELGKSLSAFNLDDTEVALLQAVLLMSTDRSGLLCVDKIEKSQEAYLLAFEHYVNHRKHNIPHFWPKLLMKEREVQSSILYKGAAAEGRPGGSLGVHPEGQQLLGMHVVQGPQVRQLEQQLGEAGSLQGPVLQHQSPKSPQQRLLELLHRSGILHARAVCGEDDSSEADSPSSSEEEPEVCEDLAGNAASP
Method in brief: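 HepG2 cells transiently transfected with chimeric NR-Gal4 and GAL4-UAS reporter units, dosed 24 h. Reporter mRNA quantified by RT-PCR, fluorescent labeling, HpaI digestion and capillary electrophoresis; gain-of-signal fit versus DMSO.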

[15] = read-out: Interleukin-1 alpha (IL1a), IL1A (gene 3552); assay: BSK_BE3C_IL1a: BioMAP Diversity Plus: BE3C Assay for Interleukin-1 alpha (IL1a) Biomarker Activity (AID 2283016); conditions: primary human bronchial epithelial cells; actives raise or lower the signal
Method in brief: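 BE3C primary human bronchial epithelium; cpd 24 h; IL-1a by ELISA; bidirectional fit vs DMSO; parallel SRB (0.1% SRB, 10% TCA fix, 560 nm) for cytotoxicity.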

[16] = target: human Vitamin D Receptor (VDR), VDR (gene 7421) (UniProt P11473); assay: ATG_VDR_TRANS: Attagene TRANS-FACTORIAL HepG2 Assay for human Vitamin D Receptor (VDR) (AID 2283022; active = hit-call score of the fitted dose curve at least 0.9, where 1 is the maximum)
human Vitamin D Receptor (VDR), VDR (gene 7421), sequence (P11473 whole entry, looked up, the tested form may be a part): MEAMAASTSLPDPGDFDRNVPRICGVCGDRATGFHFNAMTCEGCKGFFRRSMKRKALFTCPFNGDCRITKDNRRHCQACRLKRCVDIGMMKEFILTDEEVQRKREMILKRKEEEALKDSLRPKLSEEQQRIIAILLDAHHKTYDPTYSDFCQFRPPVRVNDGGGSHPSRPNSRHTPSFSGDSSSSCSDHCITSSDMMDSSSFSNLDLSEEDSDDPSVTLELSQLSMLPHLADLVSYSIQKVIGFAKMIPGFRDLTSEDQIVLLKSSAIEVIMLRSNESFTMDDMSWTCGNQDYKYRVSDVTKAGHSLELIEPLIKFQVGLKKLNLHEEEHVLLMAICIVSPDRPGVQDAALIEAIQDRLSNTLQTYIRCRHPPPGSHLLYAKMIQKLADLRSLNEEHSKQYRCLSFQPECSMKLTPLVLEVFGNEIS
Method in brief: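 HepG2 cells were transiently transfected with GAL4-UAS reporter units and a chimeric VDR-Gal4 construct, then dosed for 24 hours. Reporter mRNA was quantified by RT-PCR, fluorescent labeling, HpaI digestion and capillary electrophoresis; gain of signal analysed vs DMSO.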

[17] = read-out: Matrix Metallopeptidase 1 (MMP1), MMP1 (gene 4312); assay: BSK_BE3C_MMP1: BioMAP Diversity Plus: BE3C Assay for Matrix Metallopeptidase 1 (MMP1) Biomarker Activity (AID 2283024); conditions: primary human bronchial epithelial cells; actives raise or lower the signal
Method in brief: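 Human bronchial epithelial cells (BE3C system) exposed to compound for 24 h; MMP1 then quantified by ELISA. Activity was fitted in both directions relative to DMSO.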

[18] = BSK_3C_Vis: BioMAP Diversity Plus: 3C Assay for Morphology Visualization (AID 2283025); conditions: primary human endothelial cells (HUVEC);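 also: light microscopy image of cell morphology used as background control; fitted both ways so gain or loss versus DMSO counts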
Method in brief: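 Chemicals were added to primary human umbilical vein endothelium, cells were incubated 24 h, and morphology was then visualized by light microscopy. Gain or loss of signal was fitted bidirectionally relative to DMSO.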

Measured: AC50

E-selectin (Homo sapiens), sequence (P16581 whole entry, looked up): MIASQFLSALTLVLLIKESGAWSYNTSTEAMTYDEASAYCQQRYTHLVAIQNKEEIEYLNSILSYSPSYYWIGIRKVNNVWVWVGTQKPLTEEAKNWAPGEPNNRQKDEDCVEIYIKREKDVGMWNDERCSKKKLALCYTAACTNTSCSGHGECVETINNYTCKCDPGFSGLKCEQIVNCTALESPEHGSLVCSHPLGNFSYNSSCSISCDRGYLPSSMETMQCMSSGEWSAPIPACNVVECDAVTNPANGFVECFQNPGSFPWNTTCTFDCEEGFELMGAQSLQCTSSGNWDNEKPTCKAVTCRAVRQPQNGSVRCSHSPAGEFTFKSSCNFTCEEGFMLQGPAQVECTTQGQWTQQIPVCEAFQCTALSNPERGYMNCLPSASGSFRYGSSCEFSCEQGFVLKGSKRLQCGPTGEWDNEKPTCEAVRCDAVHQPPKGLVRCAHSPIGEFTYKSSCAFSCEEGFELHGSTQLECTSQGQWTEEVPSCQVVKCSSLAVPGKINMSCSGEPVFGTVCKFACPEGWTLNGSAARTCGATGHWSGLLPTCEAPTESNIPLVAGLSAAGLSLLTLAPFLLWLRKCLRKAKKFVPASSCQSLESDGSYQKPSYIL

O=S(=O)(Cl)C(F)(F)C(F)(F)C(F)(F)C(F)(F)C(F)(F)C(F)(F)C(F)(F)C(F)(F)F
active: [5] 46.5 µM and 39.2 µM | [7] 22.3 µM | [9] 30 µM and 35.3 µM | [12] 45.9 µM | [13] 43.9 µM and 30.7 µM
inactive: [1] | [2] | [3] | [4] | [6] | [7] | [8] | [10] | [11] | [12]

NC(=O)C(F)(F)C(F)(F)C(F)(F)C(F)F
not listed: [2] | [15] | [16] | [17] | [18]
inactive: all other assays above

O=C1C=CC(=O)N1c1ccc(Cc2ccc(N3C(=O)C=CC3=O)cc2)cc1
active: [5] 8.52 µM | [15] 3.26 µM | [6] 8.09 µM | [7] 7.61 µM | [9] 7.33 µM | [10] 12 µM | [17] 4.99 µM | [18] 5.63 µM | [11] 7.11 µM | [12] 12.1 µM | [13] 3.04 µM
inactive: [1] | [2] | [3] | [4] | [14] | [16]

COc1ccccc1C=O
inactive: [1] | [3] | [4] | [14]

CCc1cccc(C)c1N(C(=O)C(=O)O)C(C)COC (stereo not given)
inactive: [1] | [2] | [4]

CN(N=O)C(=O)N[C@@H]1[C@@H](O)[C@H](O)[C@@H](CO)O[C@@H]1O
inactive: [1] | [2] | [3] | [14] | [16]

C=CC(=O)OCC(F)(F)C(F)(F)C(F)(F)C(F)(F)C(F)(F)C(F)(F)C(F)(F)C(F)F
not listed: [2] | [8] | [14] | [17] | [18]
inactive: all other assays above

Cc1cc(=O)[nH]c(C(C)C)n1
inactive: [1] | [2] | [4] | [16]

N#Cc1ccccc1O
inactive: [1] | [2] | [3] | [4] | [16]

CCCCC(CC)COC(=O)c1ccc(N(C)C)cc1 (stereo not given)
inactive: [1] | [3] | [14] | [16]

CC(C)OC(=O)COc1ccc(Cl)cc1Cl
inactive: [1]

CSc1ccc(Cl)cc1
inactive: [1] | [2] | [14]

Nc1c(Br)cc([N+](=O)[O-])cc1Br
inactive: [1] | [2] | [3] | [14] | [16]

CCC(=O)OC(C)c1ccccc1 (stereo not given)
inactive: [1] | [2] | [4] | [14]
